Experimental data taken from PubChem BioAssay AID1159580 (chemical genetic matrix, 2015).
Screen size: about 5,500 compounds; about 2,000 (36%) were called active. Roughly 18% stayed inconclusive and do not appear here. Cut-off read from the data, not from the text of the source: active = normalized growth mostly below about 0.91 (no sharp cut-off); inconclusive = no clear call, values can overlap the other calls; inactive = mostly above about 0.92. Some of the results follow.

Experiment: chemical genetic growth profiling, strain panel (AID 1159580);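 note: tested at 20 µM; growth read once vehicle control cultures reached saturation at 30 °C; 1 = growth at the plate median or of vehicle wells; lower values mean less growth of the strain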
Details: growth OD
[1] = S. cerevisiae deletion strains, locus YDL101C, strain DUN1, stronger effect = lower value
[2] = S. cerevisiae deletion strains, locus YHR030C, strain SLT2, stronger effect = lower value

Measured: normalized growth

O=C(OCc1ccc(Oc2ccc(Cl)cc2Cl)c([N+](=O)[O-])c1)c1ccc([N+](=O)[O-])o1
inactive: S. cerevisiae deletion strains, locus YAR019C, strain CDC15, stronger effect = lower value 0.98 | S. cerevisiae deletion strains, locus YBL105C, strain PKC1, stronger effect = lower value 0.975 | S. cerevisiae deletion strains, locus YBR135W, strain CKS1, stronger effect = lower value 0.981 | S. cerevisiae deletion strains, locus YBR136W, strain MEC1, stronger effect = lower value 0.961 | S. cerevisiae deletion strains, locus YBR160W, strain CDC28, stronger effect = lower value 0.97 | S. cerevisiae deletion strains, locus YDL017W, strain CDC7, stronger effect = lower value 0.979 | S. cerevisiae deletion strains, locus YDL028C, strain MPS1, stronger effect = lower value 0.958 | [1] 0.98 | S. cerevisiae deletion strains, locus YDL108W, strain KIN28, stronger effect = lower value 0.969 | S. cerevisiae deletion strains, locus YDL132W, strain cdc53, stronger effect = lower value 0.974 | S. cerevisiae deletion strains, locus YDL214C, strain PRR2, stronger effect = lower value 1.01 | S. cerevisiae deletion strains, locus YDR052C, strain DBF4, stronger effect = lower value 0.99 | S. cerevisiae deletion strains, locus YDR054C, strain cdc34, stronger effect = lower value 0.968 | S. cerevisiae deletion strains, locus YDR226W, strain ADK1, stronger effect = lower value 0.97 | S. cerevisiae deletion strains, locus YDR477W, strain SNF1, stronger effect = lower value 0.971 | S. cerevisiae deletion strains, locus YER123W, strain YCK3, stronger effect = lower value 0.987 | S. cerevisiae deletion strains, locus YER133W, strain GLC7, stronger effect = lower value 0.995 | S. cerevisiae deletion strains, locus YFL009W, strain cdc4, stronger effect = lower value 0.956 | S. cerevisiae deletion strains, locus YFL029C, strain CAK1, stronger effect = lower value 0.978 | S. cerevisiae deletion strains, locus YFR003C, strain YPI1, stronger effect = lower value 0.985 | S. cerevisiae deletion strains, locus YFR019W, strain FAB1, stronger effect = lower value 0.99 | S. cerevisiae deletion strains, locus YFR028C, strain CDC14, stronger effect = lower value 0.969 | S. cerevisiae deletion strains, locus YGR040W, strain KSS1, stronger effect = lower value 0.977 | S. cerevisiae deletion strains, locus YGR052W, strain FMP48, stronger effect = lower value 1.07 | S. cerevisiae deletion strains, locus YGR092W, strain DBF2, stronger effect = lower value 0.957 | [2] 0.916 | S. cerevisiae deletion strains, locus YHR079C, strain IRE1, stronger effect = lower value 0.997 | S. cerevisiae deletion strains, locus YHR082C, strain KSP1, stronger effect = lower value 1.04 | S. cerevisiae deletion strains, locus YHR205W, strain SCH9, stronger effect = lower value 0.93 | S. cerevisiae deletion strains, locus YIL147C, strain SLN1, stronger effect = lower value 0.977 | S. cerevisiae deletion strains, locus YJL095W, strain BCK1, stronger effect = lower value 0.993 | S. cerevisiae deletion strains, locus YJL128C, strain PBS2, stronger effect = lower value 0.896 | S. cerevisiae deletion strains, locus YJL157C, strain FAR1, stronger effect = lower value 0.987 | S. cerevisiae deletion strains, locus YJR016C, strain ILV3, stronger effect = lower value 0.982 | S. cerevisiae deletion strains, locus YJR066W, strain TOR1 (second series), stronger effect = lower value 0.971 | S. cerevisiae deletion strains, locus YJR066W, strain TOR1, stronger effect = lower value 0.972 | S. cerevisiae deletion strains, locus YKL048C, strain ELM1, stronger effect = lower value 0.991 | S. cerevisiae deletion strains, locus YKL067W, strain YNK1, stronger effect = lower value 1 | S. cerevisiae deletion strains, locus YKL101W, strain HSL1, stronger effect = lower value 0.983 | S. cerevisiae deletion strains, locus YKL193C, strain SDS22, stronger effect = lower value 0.986 | S. cerevisiae deletion strains, locus YKL203C, strain TOR2, stronger effect = lower value 1.07 | S. cerevisiae deletion strains, locus YLR113W, strain HOG1, stronger effect = lower value 0.999 | S. cerevisiae deletion strains, locus YLR133W, strain CKI1, stronger effect = lower value 0.985 | S. cerevisiae deletion strains, locus YLR403W, strain SFP1, stronger effect = lower value 0.962 | S. cerevisiae deletion strains, locus YML070W, strain DAK1, stronger effect = lower value 1 | S. cerevisiae deletion strains, locus YMR001C, strain CDC5, stronger effect = lower value 0.97 | S. cerevisiae deletion strains, locus YMR205C, strain PFK2 (second series), stronger effect = lower value 1.01 | S. cerevisiae deletion strains, locus YMR277W, strain FCP1, stronger effect = lower value 0.966 | S. cerevisiae deletion strains, locus YNL006W, strain LST8, stronger effect = lower value 0.986 | S. cerevisiae deletion strains, locus YNL020C, strain ARK1, stronger effect = lower value 0.996 | S. cerevisiae deletion strains, locus YNL161W, strain CBK1, stronger effect = lower value 0.987 | S. cerevisiae deletion strains, locus YNL183C, strain NPR1, stronger effect = lower value 1.07 | S. cerevisiae deletion strains, locus YNL207W, strain RIO2, stronger effect = lower value 0.982 | S. cerevisiae deletion strains, locus YNL222W, strain SSU72, stronger effect = lower value 0.976 | S. cerevisiae deletion strains, locus YNL307C, strain MCK1 (second series), stronger effect = lower value 0.987 | S. cerevisiae deletion strains, locus YOL078W, strain AVO1, stronger effect = lower value 0.985 | S. cerevisiae deletion strains, locus YOL136C, strain PFK27, stronger effect = lower value 1 | S. cerevisiae deletion strains, locus YOR061W, strain CKA2, stronger effect = lower value 0.975 | S. cerevisiae deletion strains, locus YOR119C, strain RIO1, stronger effect = lower value 1.03 | S. cerevisiae deletion strains, locus YOR231W, strain MKK1, stronger effect = lower value 0.957 | S. cerevisiae deletion strains, locus YOR329C, strain SCD5, stronger effect = lower value 0.982 | S. cerevisiae deletion strains, locus YPL031C, strain PHO85, stronger effect = lower value 0.974 | S. cerevisiae deletion strains, locus YPL153C, strain RAD53, stronger effect = lower value 0.976 | S. cerevisiae deletion strains, locus YPL204W, strain HRR25, stronger effect = lower value 0.983 | S. cerevisiae deletion strains, locus YPL209C, strain IPL1, stronger effect = lower value 0.983 | S. cerevisiae deletion strains, locus YPL256C, strain CLN2, stronger effect = lower value 0.993 | S. cerevisiae deletion strains, locus YPR025C, strain CCL1, stronger effect = lower value 0.979 | S. cerevisiae deletion strains, locus YPR106W, strain ISR1, stronger effect = lower value 0.972 | S. cerevisiae deletion strains, locus YPR111W, strain DBF20, stronger effect = lower value 0.958 | S. cerevisiae deletion strains, strain NNK1, stronger effect = lower value 0.983 | S. cerevisiae deletion strains, strain TSCII, stronger effect = lower value 0.968

O=C(NC(=S)Nc1ccc(Cl)cc1)c1ccc([N+](=O)[O-])o1
inactive: S. cerevisiae deletion strains, locus YAL013W, strain DEP1, stronger effect = lower value 0.958 | S. cerevisiae deletion strains, locus YBR229C, strain ROT2, stronger effect = lower value 0.975 | [1] 1.03 | S. cerevisiae deletion strains, locus YDL134C, strain PPH21, stronger effect = lower value 0.999 | S. cerevisiae deletion strains, locus YDR150W, strain NUM1, stronger effect = lower value 0.964 | S. cerevisiae deletion strains, locus YEL061C, strain CIN8, stronger effect = lower value 0.98 | S. cerevisiae deletion strains, locus YGR078C, strain PAC10, stronger effect = lower value 0.963 | [2] 0.714 | S. cerevisiae deletion strains, locus YHR087W, strain rtc3, stronger effect = lower value 0.955 | S. cerevisiae deletion strains, locus YJR043C, strain POL32, stronger effect = lower value 0.985 | S. cerevisiae deletion strains, locus YJR075W, strain HOC1, stronger effect = lower value 0.984 | S. cerevisiae deletion strains, locus YLR039C, strain RIC1, stronger effect = lower value 0.899 | S. cerevisiae deletion strains, locus YLR058C, strain SHM2 (second series), stronger effect = lower value 0.984 | S. cerevisiae deletion strains, locus YLR085C, strain ARP6, stronger effect = lower value 0.892 | S. cerevisiae deletion strains, locus YLR262C, strain YPT6, stronger effect = lower value 0.917 | S. cerevisiae deletion strains, locus YML094W, strain GIM5, stronger effect = lower value 0.945 | S. cerevisiae deletion strains, locus YMR219W, strain ESC1, stronger effect = lower value 0.978 | S. cerevisiae deletion strains, locus YMR263W, strain SAP30, stronger effect = lower value 0.985 | S. cerevisiae deletion strains, locus YNL128W, strain TEP1, stronger effect = lower value 0.979 | S. cerevisiae deletion strains, locus YNL153C, strain GIM3, stronger effect = lower value 0.999 | S. cerevisiae deletion strains, locus YNL298W, strain CLA4 (second series), stronger effect = lower value 0.912 | S. cerevisiae deletion strains, locus YNL322C, strain KRE1, stronger effect = lower value 0.96 | S. cerevisiae deletion strains, locus YNR030W, strain Alg12, stronger effect = lower value 0.956 | S. cerevisiae deletion strains, locus YOL006C, strain TOP1, stronger effect = lower value 0.999 | S. cerevisiae deletion strains, locus YPL055C, strain LGE1, stronger effect = lower value 0.937 | S. cerevisiae deletion strains, locus YPL241C, strain CIN2, stronger effect = lower value 1.08 | S. cerevisiae strains, strain wild type, stronger effect = lower value 0.981
active: S. cerevisiae deletion strains, locus YPR135W, strain CTF4, stronger effect = lower value 0.577
